# Compound activity (PubChem BioAssay)
# Pf Dd2 inh = qHTS Primary assay for Inhibitors of Plasmodium falciparum Dd2 growth in vitro; hit rate 4.3% among 120,000; Potency, µM (highest dose often 28.9 µM), without a hit: at the top dose activity, negative = inhibition, hits mostly inhibitors; P. falciparum Dd2 growth, SYBR Green, 72 h; active = well fitted inhibition curve with a large enough effect;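 also: plate controls were DMSO vehicle for no effect and reference drug for full effect; nearly all actives have a fitted effect of over 65% in size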
#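 Infected erythrocytes (Dd2, 0.3% parasitemia, 2.5% hematocrit final) are added to compound in RPMI-1640/Albumax II medium, grown 72 h at 37C in low oxygen, then lysed with saponin/Triton-X containing SYBR Green and read by fluorescence.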
# Active calls of the source: *; i = inactive; [ ] = remark or other dose. The full list was thinned out, with hits kept by preference. Potency is read from the fitted curve at half-maximal effect.
SMILES,Pf Dd2 inh
CC(C)(C)c1ccc(C(=O)Nc2onc3c2CCCC3)cc1,7.9µM*
COc1ccccc1-c1ccnc(N[C@H]2CO[C@H]3[C@@H]2OC[C@@H]3NS(=O)(=O)c2ccc(NC(C)=O)cc2)n1,i
O=C(NCCCN1CCOCC1)c1ccc(N2CC3CC(C2)[C@H]2CCCC(=O)N2C3)nc1 (stereo partly specified),-30%
CCCCN(C)C(=O)c1ccc2c(c1)N(Cc1cccc(F)c1)C(=O)c1ccccc1S2,i
CCCOc1cc(C)c2c(c1C)C[C@H](C(C)C(=O)NCc1ccc(OC)cc1)CC2 (stereo partly specified),10µM*
COc1cccc(C(=O)N2CCCN(c3cc(-c4ccc(Cl)cc4)[nH]n3)CC2)c1,4µM*
COc1cc(OC(F)(F)F)ccc1C(=O)NCc1nnc2n1C(C(=O)O)CC2 (stereo unspecified),47%
COc1cccc(-c2ccc(NC(=O)C3CCCN3Cc3cnn(C)c3)cc2)c1 (stereo unspecified),-23%
Cc1cc2nc3n(c(=O)c2n1CC(=O)NCCCc1ccccc1)CCCC3,-12%
O=C(COc1ccc(F)cc1)N1CC(Oc2cccc(-c3nc(-c4ccccc4)no3)c2)C1,2.2µM*
COc1ccc(N2Cc3c(NCCOc4ccccc4)ncnc3N(C)CC2=O)cc1,-18%
N#Cc1ccc(C(=O)Nc2ccc([C@@H](O)[C@H]3COCC(=O)N3CCCc3ccccc3)cc2)cc1,i
O=C1NCN(Cc2ccc(Cl)cc2)C12CCN(Cc1ccc(C(F)(F)F)cc1)CC2,-11%
Cc1ccc(OCc2nc(C3CN(C(=O)C4CCCO4)C3)no2)cc1 (stereo unspecified),8%
CN(C)c1cc(N2CCCC(NC(=O)COc3ccccc3)C2)ncn1 (stereo unspecified),i[5.79 µM]
COc1ccccc1CNC(=O)CCC1CCCN(S(=O)(=O)c2ccccc2F)C1 (stereo unspecified),i
COc1ccc(NC(=O)[C@@H]2COCC(=O)N2Cc2ccccc2)cc1,i
O=C(NC[C@H]1O[C@@H](CO)[C@@H](O)[C@H]1N1CCN(c2ccccn2)CC1)Nc1ccc(F)cc1F,20%
COc1ccc(Cl)cc1NC(=O)N1CC(=O)Nc2sc3c(c2C1c1ccccc1)CCCC3 (stereo unspecified),11µM*
COc1cc(C2c3c(-c4ccccc4O)n[nH]c3C(=O)N2CCO)ccc1OCc1ccccc1 (stereo unspecified),11µM*
Cc1ccc2c(C)c(C(=O)N3CCOCC(CO)C3)oc2c1 (stereo unspecified),6%
CN(CC1CCOCC1)C(=O)c1ccc(F)c(F)c1,-13%
CC(C)NC(=O)CCC1CCN(C(=O)c2ccccc2F)CC1,-15%
COc1ccc(S(=O)(=O)N2CCC3(CC2)CC(CC(=O)NC2CC2)CCO3)cc1 (stereo unspecified),6.3µM*
CC(=O)N1Cc2ccccc2OC2(CCN(C(=O)c3cccc4[nH]ccc34)CC2)C1,-14%
SMILES,Pf Dd2 inh
CCC(=O)N1CCc2cc(Br)cc(S(=O)(=O)CCC(=O)NCCc3ccc(C)cc3)c21,-13%
CCCN(C)C(=O)CCc1ccc2c(c1)CN(S(C)(=O)=O)CCO2,i
COc1ccc(CCC(=O)NC2CCN(C(=O)c3cc4c(=O)[nH]c(C)cn4n3)CC2)cc1,i
CCc1nc(NCCOC)ncc1C(=O)O,-11%
Fc1ccc(CN2CCOC[C@H](Oc3ccccc3)C2)cc1,13µM*
O=c1[nH]c(C2CCCN([S+](=O)([O-])c3cccc(C(F)(F)F)c3)C2)nn1-c1cccc(Cl)c1 (stereo unspecified),i
COc1cc(=O)n2c(c1C(=O)Nc1ccc(Br)cc1F)CCCC2,-5%
CCN(C(=O)c1ccc2c(c1)N(S(C)(=O)=O)CC2)c1ccccc1C,i
COCCC1(CO)CCCN(CC(=O)NCc2ccccn2)C1 (stereo unspecified),-13%
COc1ccc(-c2noc([C@@H]3CCCN3C(=O)c3ccsc3)n2)cc1OC,i
O=C(CC1=C2CCCCC2N(Cc2ccc(F)cc2)C1=O)NC1CC1 (stereo unspecified),-22%
CCOc1ccccc1NC(=O)c1sc2nc(-c3ccc(OC)cc3)ccc2c1N,16%
Cc1csc(NC(=O)C2c3ccccc3C(=O)N(Cc3ccccc3)C23CCCC3)n1 (stereo unspecified),3.5µM*
O=C(NCc1ccccc1-n1cncn1)C12CNCC1CNC2 (stereo unspecified),-2%
O=C(c1ccco1)N1CCN(C(=O)C2CN(S(=O)(=O)C3CC3)CC23CCCCC3)CC1 (stereo unspecified),i
CCN(C(=O)Cn1ccn2nc3c(c2c1=O)CCCC3)c1ccccc1,-11%
CN(C)C(=O)C1CN(C(=O)c2ccc3c(c2)OCO3)CC12CCOCC2 (stereo unspecified),2%
CC1=C[C@@H](CNC(=O)CC2(CC(=O)O)CCCC2)[C@H](C(C)C)C[C@H]1Cc1nc2ccc(C)cc2[nH]1,-12%
CCOCc1cc(CN2CCN(c3cccc(Cl)c3)CC2)c(O)c2ncccc12,2.8µM*
Cc1ccc(CN2CCOC[C@H](Oc3ccc(C(F)(F)F)cc3)C2)cc1,i
C=CCOC(=O)C1=C(C)N=C2SC=C(CC(=O)N3CCCC3)N2C1c1cccc(OC)c1OC (stereo unspecified),5µM*
Cc1ccc(C(=O)Nc2ccccc2)cc1S(=O)(=O)N1CCCC1,-20%
Cc1ncoc1C(=O)N1CCCCCCNC(=O)CC1,-13%
O=C1NC(C(=O)NCCCn2cccn2)Cn2cccc21 (stereo unspecified),16%
O=C(O)Cn1nc(C2CCOCC2)nc1CC1NC(=O)NC1=O (stereo unspecified),0%
SMILES,Pf Dd2 inh
OCCc1ccc(Nc2cnc3ccc(-c4ccc(F)cc4)nn23)cc1,i
CN(C)c1ccc(C(=O)N[C@H]2CO[C@H]3[C@@H]2OC[C@@H]3Nc2nccc(-c3cccs3)n2)cc1,i
COc1ccc(Nc2nnc(-c3ccc(C)c(S(=O)(=O)NCc4nc5ccccc5[nH]4)c3)c3ccccc23)cc1,75%
COc1ccc(NC(=O)c2sc3nc4c(cc3c2N)CCCCCC4)c(OC)c1,-13%
Cc1cccc(-c2[nH]ncc2CN)c1,-12%
COc1ccccc1NC(=O)NCCCN1CCN(c2ccc(F)cc2)CC1,i
COCCN1C(=O)CSC12CCN(C(=O)Nc1ccccc1C)CC2,-6%
CN1CCN(c2nc3c(c(=O)[nH]2)CCN(Cc2ccc(F)c(F)c2)CC3)CC1,48%[5.79 µM]
O=[S+]1([O-])NC2(CCN(Cc3ccccn3)CC2)COc2ccccc21,5%
COc1ccc(OCC(=O)NCC(c2ccc(OC)cc2)N2CCCCC2)cc1 (stereo unspecified),8.9µM*
Cc1csc(NC(=O)c2nc3c(o2)CCN(CC2CCCC2)CC3)n1,i
Cc1ccc2c(c1)C(C)(c1ccccc1)CC(C)(C)N2C(=O)c1ccc(F)cc1 (stereo unspecified),5.6µM*
O=c1[nH]c(C2CCCN(Cc3cccnc3)C2)nn1-c1ccc(Cl)cc1 (stereo unspecified),i
CN(C)C(=O)c1ccc(OC2CCN(C(=O)c3c(F)cccc3F)CC2)nc1,17%
CCCCNC(=O)C1CC(=O)N(c2n[nH]c3cccc(F)c23)C1 (stereo unspecified),-7%
C=CCN1CCN(C(=O)c2nnn3cc(-c4ccccc4)[nH]c(=O)c23)CC1,-1%
CC[C@H]1CN(S(=O)(=O)c2c(C)noc2C)CC[C@H]1CC(=O)NCc1ccco1,-3%[44.1 µM]
